Among all 1,900 compounds or so, about 1,600 (84%) were called active. The set was probably picked from earlier hits. These entries were drawn from the full list. A number with no mark means an inactive call.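 Rule for the calls: active = mean activation above a set limit taken from the primary screen (cut at about 8% in these data); inactive = the rest.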
Experiment: frataxin promoter-driven luciferase activation – cell-based, luminescence, HEK293 lucGAA850, triplicate, confirmation (AID 588351);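 note: 0% = DMSO wells and 100% = 10 µM SAHA wells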
Details: HEK293 lucGAA850 FXN promoter luciferase reporter, 24 h; at 6 µM; stronger effect = higher value; 100% = activation by SAHA

Row | SMILES | activation
1 | COc1ccccc1C1=Nc2cccc3cccc(c23)N1 | 7.84% (active)
2 | CC1CCc2sc3nc(N4CCN(CCO)CC4)n4ncnc4c3c2C1 (stereo not drawn) | 21.9% (active)
3 | C[C@@]12C(=O)N(c3cccc(Br)c3)C(=O)N1[C@H](c1ccc(Cl)cc1)[C@@H]1C(=O)N(C3CCCCC3)C(=O)[C@@H]12 | 5.12%
4 | N#CCSc1nc2ccccc2c(=O)n1-c1ccccc1 | 16.2% (active)
5 | CCN(C[C@H]1N[C@@](CC)(C(=O)OC)[C@H]2C(=O)N(Cc3ccccc3)C(=O)[C@@H]12)S(=O)(=O)c1ccc(C(F)(F)F)cc1 | 10.5% (active)
6 | N#CC1=C(SCc2ccc(C#N)cc2)N=C(N)C(c2nc(-c3ccccc3)cs2)C12CCCCC2 (stereo not drawn) | 17.6% (active)
7 | CC(C)CCC(C)NC(=O)c1ccc2nccnc2c1 (stereo not drawn) | 25.6% (active)
8 | Cc1ccc(-c2c3c(=O)n(C)c(=O)n(C)c3cn2-n2cnnc2)cc1 | 19% (active)
9 | Cc1cc(C(=O)N/N=C\C(Br)=C\c2ccccc2)c(C)o1 | 26.2% (active)
10 | COc1ccc(C2Nc3ccccc3C(=O)N2c2ccc(Cl)cc2)cc1Cn1cc([N+](=O)[O-])cn1 (stereo not drawn) | 26.8% (active)
11 | Cc1c(-c2ccccc2)nc(N)c(C#N)c1-c1cccs1 | 14.5% (active)
12 | CCCCNC(=O)N(O)C1N(/N=C/c2ccccc2O)C(=S)SC1(C)C (stereo not drawn) | 14.1% (active)
13 | O=C(Nc1nnc(S(=O)(=O)N2CCCCCC2)s1)c1cccc(Br)c1 | 16.8% (active)
14 | COc1cc(C#Cc2ccc3cc(CCCO)oc(=O)c3c2)cc(OC)c1 | 44.9% (active)
15 | Oc1ccccc1-c1cc(-c2ccc(Cl)cc2)n[nH]1 | 46.8% (active)
16 | Cc1cc(C)nc(S/C=C/C(=O)c2ccccc2)n1 | -19%
17 | Cc1cc(OCc2cc(C(=O)NCc3cc(C(C)C)no3)no2)cc(C)c1Cl | 30.7% (active)
18 | CCC(=O)NC(=Nc1nc2ccccc2s1)NC(=O)CC | 38.4% (active)
19 | Cc1cc(C)n2nc(CNS(=O)(=O)c3c(F)c(F)c(F)c(F)c3F)nc2n1 | 20.7% (active)
20 | Cn1c(CCN2CCCCCC2)nc2cc(NC(=O)Nc3ccccc3)ccc21 | 32.6% (active)
21 | Fc1ccccc1/C=N/Nc1cc(N2CCCCC2)ncn1 | 43.1% (active)
22 | COc1ccc(-n2cc(-c3ccccc3)c3c(=S)nc[nH]c32)cc1 | 11% (active)
23 | O=[N+]([O-])c1ccc(C=Nc2ccc(Cl)cc2Cl)s1 | 17.7% (active)
24 | COc1cc(/C=N/Nc2nc3ccccc3s2)ccc1O | 34.8% (active)
25 | C=C1c2c(Cl)ccc(O)c2C(O)=C2C(=O)[C@]3(O)C(O)=C(C(N)=O)C(=O)[C@@H](N(C)C)[C@@H]3[C@@H](O)C12 (stereo partly drawn) | 15.5% (active)

Row | SMILES | activation
26 | O=C(CC1NCCc2ccccc21)Nc1cccc(Cl)c1 (stereo not drawn) | 26.7% (active)
27 | Cc1ccc2cc(/C=N/Nc3ccc(C(=O)O)cc3)c(Cl)nc2c1 | 44.5% (active)
28 | CC(C)(C)C(=O)c1cnc(Nc2ccccc2)s1 | 49.2% (active)
29 | CC[C@]1(C(=O)OC)[C@H]2C(=O)N(Cc3ccccc3)C(=O)[C@H]2[C@H]2CN=C(SCc3ccc(C#N)cc3)N21 | 11% (active)
30 | O=C(CSc1cccc2cccnc12)N/N=C/c1cccnc1 | 10.9% (active)
31 | CC(C)(C)N1C(=O)[C@H]2[C@@H](c3ccc(Br)cc3)N3C(=O)N(c4cccc(Cl)c4)C(=O)[C@@]3(C)[C@H]2C1=O | 6.82%
32 | COc1ccc(-c2csc(Nc3ccc(O)cc3)n2)cc1 | 40.1% (active)
33 | CCOc1ccc(Nc2oc(Cc3ccccc3)nc2C#N)cc1 | 32.1% (active)
34 | COc1ccccc1N1CCN(C(=O)c2cc(-c3ccc(Br)cc3)on2)CC1 | 2.35%
35 | CC(C)(C)c1ccc(C(=O)NCc2ccco2)cc1 | 44.1% (active)
36 | Cc1noc(C)c1-c1ccc2ncnc(NC(C)c3ccco3)c2c1 (stereo not drawn) | 20.1% (active)
37 | CC1(C(=O)NCc2cccc3ccccc23)CCN1Cc1ccc(-c2ccccc2)o1 (stereo not drawn) | 11.9% (active)
38 | CCOC(=O)c1cc2c(=O)n3ccccc3nc2n(CC(C)C)c1=NC(=O)c1c(-c2c(F)cccc2Cl)noc1C | 3.22%
39 | CCCNC(=O)c1c(Cl)cnn1-c1ccc(C)cc1 | 31.2% (active)
40 | COC(=O)c1ccc(CSc2nc3ccccc3c(=O)n2-c2cccc(OC)c2)o1 | 16.6% (active)
41 | CCCCc1ccc(NC(=S)N2CCCC(CO)C2)cc1 (stereo not drawn) | 33.8% (active)
42 | O=C1N=C(N2CCCC2)S/C1=C\c1cccc(Br)c1 | 20.9% (active)
43 | O=C(Nc1ccc2c(c1)OCCO2)c1cnccn1 | 25.8% (active)
44 | O=C(NCCCn1ccnc1)c1cc(-c2ccccc2)on1 | 127% (active)
45 | CN(C)S(=O)(=O)c1ccc2oc(SCC(=O)Nc3ccccc3F)nc2c1 | 44.6% (active)
46 | CC(C)c1ccc(NS(=O)(=O)c2cn(C)c(=O)n(C)c2=O)cc1 | 5.44%
47 | CCOC(=O)c1cc2cc(C)ccc2[nH]1 | 29.5% (active)
48 | O=C1[C@H]2[C@@H](c3ccc(Cl)cc3)N3C(=O)N(c4cccc(F)c4)C(=O)[C@@]3(Cc3ccccc3)[C@H]2C(=O)N1C1CCCCC1 | 11.2% (active)
49 | O=C(COc1ccc(Cl)cc1Cl)NCCCNC(=O)c1cnccn1 | 7.43%
50 | Cc1ccc(NC(=O)c2sc3nc(N)c(C#N)cc3c2N)cc1 | 27.4% (active)

Row | SMILES | activation
51 | COc1cccc(Nc2nc(N)c([N+](=O)[O-])c(NCc3ccco3)n2)c1 | 22.8% (active)
52 | Cc1nnc(Sc2nc3c(c(=O)[nH]c(=O)n3C)n2Cc2ccccc2)s1 | 5.05%
53 | O=C(CN(c1cc(C(F)(F)F)ccc1Cl)S(=O)(=O)c1ccccc1)NCc1cccnc1 | 8.52% (active)
54 | COc1ccc(-c2nnc(SCC(=O)c3cccs3)o2)c(OC)c1 | 26.2% (active)
55 | COCCn1c(=NC(=O)c2ccccc2[N+](=O)[O-])sc2cc(S(C)(=O)=O)ccc21 | 23.4% (active)
56 | COc1ccc(/C=C/C(=O)Nc2ccc(C34CC5CC(CC(O)(C5)C3)C4)cc2)cc1OC | 44.5% (active)
57 | CCCCCOc1ccc(CSC2=NCCN2)cc1[N+](=O)[O-] | 38.6% (active)
58 | Nc1ccc(C(=O)Nc2ccccc2N)cc1 | 55.7% (active)
59 | O=c1oc2ccccc2cc1-c1csc(Nc2ccc(O)cc2)n1 | 44.3% (active)
60 | CSc1nc(N)c(C#N)c(-c2ccccc2Cl)c1C#N | 21.1% (active)
61 | CN(C)CCNC(=O)c1ccc(Cl)c2cc3ccccc3nc12 | 130% (active)
62 | CN(C)[C@@H]1C(=O)C(C(N)=O)=C(O)[C@@]2(O)C(=O)C3=C(O)c4c(O)ccc(Cl)c4[C@@H](O)[C@H]3C[C@@H]12 | 15.3% (active)
63 | O=C(NC1CCCC1)c1cc(-c2ccccc2)on1 | 67.8% (active)
64 | Cn1c(=O)n(C)c2cc(S(=O)(=O)N3CCCc4ccccc43)ccc21 | 11.8% (active)
65 | CC1(C(=O)N/N=C/c2cc3c(cc2Br)OCO3)CC1(Br)Br (stereo not drawn) | 15.3% (active)
66 | COc1ccc(-c2csc(Cc3nc(O)cs3)n2)cc1 | -4.16%
67 | COC(=O)[C@@]1(C)[C@H]2C(=O)N(Cc3ccccc3)C(=O)[C@H]2[C@H]2CN=C(SCC3CC3)N21 | 12.3% (active)
68 | COc1ccc(Cl)cc1NC(=O)CN(C)C(=O)CCCc1c[nH]c2ccccc12 | 9.95% (active)
69 | CC1(Cc2cccc(C#N)c2)C(=O)Nc2ccc(-c3cccc(C(F)(F)F)c3)cc21 (stereo not drawn) | 10.7% (active)
70 | CN1C(=O)/C(=C\c2cc(Br)cs2)c2ccccc21 | 38.3% (active)
71 | O=C(NCc1ccco1)c1ccc(Cn2c(=O)c3sccc3n(Cc3ccc(F)cc3)c2=O)cc1 | 6.19%
72 | COc1ccc(NC(=O)CSc2nc(SC)ns2)c(OC)c1 | 40.6% (active)
73 | CC(C)c1cc(C(=O)N/N=C/C(Br)=C/c2ccccc2)n[nH]1 | 15.8% (active)
74 | O=C(N/N=C/C=C/c1ccco1)c1cccs1 | 31.4% (active)
75 | O=C1[C@H]2[C@@H](c3ccc(F)cc3)N3C(=O)N(c4ccc(C(F)(F)F)cc4)C(=O)[C@@]3(Cc3ccccc3)[C@H]2C(=O)N1C1CCCCC1 | 16.2% (active)

Row | SMILES | activation
76 | Cc1ccc(-c2nc3ccccc3[nH]c2=O)cc1 | 29.2% (active)
77 | Fc1ccc2nc(N3CCCCC3)sc2c1 | 27.8% (active)
78 | CCc1ccc(N(C(=O)c2csnn2)C(C(=O)NC2CCCCC2)c2ccncc2)cc1 (stereo not drawn) | 12.1% (active)
79 | Cc1cc(=O)oc(C)c1C(=O)NCc1ccc(F)cc1 | 4.06%
80 | Cc1ccc(C(=O)NNc2ncnc3ccccc23)cc1 | 25.9% (active)
81 | CCC1(CC)Cc2ccccc2-c2nc(CCl)[nH]c(=O)c21 | 1.84%
82 | Cc1nc(-c2ccc(F)cc2)c(CC(=O)Nc2cc(S(=O)(=O)N3CCCCC3)ccc2C)s1 | 6.94%
83 | c1ccc(-c2cc(-c3ccccc3)[nH]n2)cc1 | 43% (active)
84 | Cc1ccccc1Nc1c([N+](=O)[O-])ccc2nonc12 | 17% (active)
85 | CC[C@]1(C(=O)OC)[C@H]2C(=O)N(Cc3ccccc3)C(=O)[C@H]2[C@H]2CN=C(SCc3ccccc3)N21 | 6.5%
86 | O=c1[nH]cnc2c1c(-c1ccccc1)cn2-c1ccc(F)cc1 | 9.89% (active)
87 | CCOc1ccc(N2C(=O)CC(N(CCc3ccc(OC)c(OC)c3)C(=S)Nc3ccccc3)C2=O)cc1 (stereo not drawn) | 9.64% (active)
88 | Cc1ccc(C2Nc3cccc4cccc(c34)N2)cc1 | 12.4% (active)
89 | COc1ccc2[nH]c(=O)c(CN(Cc3nnnn3CCc3ccccc3)CC3CCCO3)cc2c1 (stereo not drawn) | 5.82%
90 | CC(Sc1nc2c([nH]c3ccccc32)c(=O)n1C)c1ccccc1 (stereo not drawn) | 16.1% (active)
91 | CCCCn1c(SCC(=O)NCCc2ccc(OC)c(OC)c2)nc2c1c(=O)n(C)c(=O)n2C | 8.75% (active)
92 | N#Cc1c(N)nc2c3c(sc(=N)c2c1N)NC(=O)CC3c1ccccc1Cl (stereo not drawn) | 24.2% (active)
93 | Cc1ccc(-n2c(C)cc(/C=C(\C#N)C(=O)NCC3CCCO3)c2C)cc1 (stereo not drawn) | 41.3% (active)
94 | COc1ccc(N(CCC#N)S(=O)(=O)c2ccc(Cl)cc2)cc1 | 3.78%
95 | CN(C(=O)c1cc2c(=O)n3ccccc3nc2s1)C1CCCCC1 | 37.7% (active)
96 | CNc1nc(Nc2ccc(C)c(Cl)c2)nc(N)c1[N+](=O)[O-] | 71% (active)
97 | CC[C@@]12C(=O)N(c3ccccc3)C(=O)N1[C@H](c1ccc(Br)cc1)[C@@H]1C(=O)N(C(C)(C)C)C(=O)[C@@H]12 | 11.1% (active)
98 | CN(C)C(=S)N=c1ssc(=S)n1Cc1ccco1 | 32.8% (active)
